Results from PubChem BioAssay AID504861 (Broad Institute, 2011).
Among all 1,200 compounds or so, about 290 (24%) were called active. Inconclusive results (about 3%) are left out.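 The calls were made as follows: active = compounds lowering cell viability signal with fitted half-maximal concentration at most ten times their highest tested concentration; inconclusive = flat fit with 30 to 70% signal loss, or poor fit; inactive = the rest.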 Only a sample is shown. Potency and affinity values are given separately.

experiment: HEK293T cell viability reduction, dose response, cytotoxicity control for LMP1 NF-kB inhibitor project, CellTiter-Glo luminescence, cherry-picks (AID 504861); conditions: CellTiter-Glo ATP luminescence, 48 h; series mostly up to 26 µM; activity change, negative = cytotoxicity: at the top concentration

With `CC(NC(=O)CNC(=O)OCc1ccccc1)C(=O)N1CC(O)CC1C(=O)OCc1ccccc1` (stereo not given) as the molecule, how does the “activity change, negative = cytotoxicity” value read?
Its value is 3.26% (inactive).

For `CC(C)(C)OC(=O)N1Cc2ccccc2C[C@H]1C(=O)NCC(=O)Nc1ccc2c(c1)OCCO2`, which “activity change, negative = cytotoxicity” value is on record?
The value was 1.18% (inactive).

With `COc1ccc(-n2cnc3c(cnn3CCC#N)c2=N)cc1` as the molecule, how does the “activity change, negative = cytotoxicity” value read?
The value was 1.49% (inactive).

With `Cc1ccn2c(c1)nc(=S)n2C(=O)c1ccccc1` as the molecule, how does the “activity change, negative = cytotoxicity” value read?
The value was 4.84% (inactive).

With `COc1ccc(NC(=O)c2cc3c(CO)cnc(C)c3oc2=Nc2cccc(F)c2)c(OC)c1` as the molecule, how does the “activity change, negative = cytotoxicity” value read?
The value was 5.36% (inactive).

With `N#Cc1c(Nc2ccccc2)sc(C(=O)c2ccc(F)cc2)c1N` as the molecule, how does the “activity change, negative = cytotoxicity” value read?
Its value is -4.44% (inactive).

For `C=CCn1c(SCc2csc(C)n2)nc2sc3c(c2c1=O)CCCC3`, which “activity change, negative = cytotoxicity” value is on record?
Its value is 0.035% (inactive).

For `CCn1c2ccccc2c2cc(/C=N/n3cn[nH]c3=S)ccc21`, which “activity change, negative = cytotoxicity” value is on record?
Its value is -7.9% (inactive).

For `O=C1CC(c2cccs2)Cc2nc(NC(=O)C3CC3)ncc21` (stereo not given), which “activity change, negative = cytotoxicity” value is on record?
Its value is 5.6% (inactive).

Which “activity change, negative = cytotoxicity” value does the source give for `CC(=O)O[C@]1(C(C)=O)CC[C@H]2[C@@H]3C=C(C)C4=CC(=O)CC[C@@H]4[C@H]3CC[C@@]21C` here?
The value was 3.47% (inactive).

With `Cc1ccc(-c2cc(C(=O)N/N=C/C=C/c3ccco3)c3ccccc3n2)cc1C` as the molecule, how does the “activity change, negative = cytotoxicity” value read?
Its value is 6.86% (inactive).

Which “activity change, negative = cytotoxicity” value does the source give for `Cc1ccc(C(=O)NCC(=O)N(C)Cc2cccc(F)c2)s1` here?
Its value is 9.7% (inactive).

For `Cn1cccc1/C=N/n1c(-c2ccc(Cl)cc2Cl)n[nH]c1=S`, which “activity change, negative = cytotoxicity” value is on record?
Its value is 20.7% (inactive).

With `O=C(Nc1cccc(C(=O)O)c1)Nc1ccccc1Cl` as the molecule, how does the “activity change, negative = cytotoxicity” value read?
Its value is -4.79% (inactive).

For `CCn1nnc2cc(C(=O)NCCc3ccccc3F)ccc21`, which “activity change, negative = cytotoxicity” value is on record?
The value was 4.03% (inactive).

For `O=C(NCCc1cn2ccccc2n1)C1CCCCC1`, which “activity change, negative = cytotoxicity” value is on record?
Its value is 2.71% (inactive).

With `Cc1ccc(C)c(Cn2c(O)c(N=NC(=S)Nc3ccccc3F)c3ccccc32)c1` as the molecule, how does the “activity change, negative = cytotoxicity” value read?
The value was 4.62% (inactive).

With `N#CC1=C(N)C(C#N)(C#N)C(c2cccnc2)C2CC(c3ccccc3)CC=C12` (stereo not given) as the molecule, how does the “activity change, negative = cytotoxicity” value read?
The value was -9.23% (inactive).

Which “activity change, negative = cytotoxicity” value does the source give for `Cc1nc(C)n(C(C)CNC(=O)c2ccco2)n1` (stereo not given) here?
Its value is 20.6% (inactive).

Which “activity change, negative = cytotoxicity” value does the source give for `O=C(O)c1ccccc1Nc1cccc(OCc2ccc3ccccc3n2)c1` here?
Its value is 2.93% (inactive).

With `CCCC(=O)NCCCc1nc2ccccc2n1C` as the molecule, how does the “activity change, negative = cytotoxicity” value read?
The value was 4.83% (inactive).

Which “activity change, negative = cytotoxicity” value does the source give for `O=C(O)c1cc(=O)c2c(OCC(O)COc3cccc4oc(C(=O)O)cc(=O)c34)cccc2o1` here?
The value was 2.34% (inactive).

Which “activity change, negative = cytotoxicity” value does the source give for `COc1ccc(-n2c(C)c([N+](=O)[O-])c3ccc(O)c(CN(C)C)c32)cc1` here?
Its value is -4.24% (inactive).

Which “activity change, negative = cytotoxicity” value does the source give for `COc1ccc(Cl)cc1NC(=O)CN(C)S(=O)(=O)c1cccs1` here?
Its value is 0.878% (inactive).

For `OCCN(CCO)CC(O)COCCC12CC3CC(CC(C3)C1)C2` (stereo not given), which “activity change, negative = cytotoxicity” value is on record?
The value was 6.07% (inactive).

Which “activity change, negative = cytotoxicity” value does the source give for `O=C(Nc1ccc2c(c1)nc1n2CCSC1)c1ccco1` here?
Its value is 1.58% (inactive).

For `Cc1ccc(/C=C/c2nc3ccccc3c(=O)[nH]2)cc1`, which “activity change, negative = cytotoxicity” value is on record?
The value was 11.4% (inactive).

With `CCn1c(/C=C/c2ccc([N+](=O)[O-])o2)nc2ccccc2c1=O` as the molecule, how does the “activity change, negative = cytotoxicity” value read?
Its value is -4.54% (inactive).

With `COc1ccccc1-c1ccccc1C1=CC(=O)CC(C)(C)C1=O` as the molecule, how does the “activity change, negative = cytotoxicity” value read?
Its value is -7.07% (inactive).

With `COc1ccc(/C=C2\N=C(C)OC2=O)cc1[N+](=O)[O-]` as the molecule, how does the “activity change, negative = cytotoxicity” value read?
The value was 17% (inactive).

For `Brc1cccc(-c2cnco2)c1`, which “activity change, negative = cytotoxicity” value is on record?
The value was 4.42% (inactive).

For `O=c1[nH]c(=O)n([C@H]2C[C@H](O)[C@@H](CO)O2)cc1C(F)(F)F`, which “activity change, negative = cytotoxicity” value is on record?
The value was -5.32% (inactive).

Which “activity change, negative = cytotoxicity” value does the source give for `O=c1c2c(nc3c(-c4cccc(Br)c4)c[nH]n13)CCCC2` here?
Its value is 5.69% (inactive).

Which “activity change, negative = cytotoxicity” value does the source give for `CC(C)C(=O)Nc1ccc(C(=O)N/N=C/c2cc(Br)cc(Br)c2O)cc1` here?
Its value is 4.48% (inactive).

Which “activity change, negative = cytotoxicity” value does the source give for `Clc1ccc(-c2cn3nc4c(nc3n2)CCCC4)cc1` here?
Its value is 10.1% (inactive).

For `COc1ccc(NC(=O)C2CCCN(S(=O)(=O)c3cccc4nonc34)C2)c(OC)c1` (stereo not given), which “activity change, negative = cytotoxicity” value is on record?
The value was 2% (inactive).

With `CC(=O)Nc1ccc(C=NNc2nnc(NN=Cc3ccc(NC(C)=O)cc3)c3ccccc23)cc1` as the molecule, how does the “activity change, negative = cytotoxicity” value read?
The value was 6.7% (inactive).

With `COc1ccc(N2C(=O)CC(Sc3nnc(-c4ccccc4)o3)C2=O)cc1` (stereo not given) as the molecule, how does the “activity change, negative = cytotoxicity” value read?
Its value is 4.02% (inactive).

Which “activity change, negative = cytotoxicity” value does the source give for `Cc1cccc(NC(=O)Nc2c(C)n(C)n(-c3ccccc3)c2=O)c1C` here?
Its value is 43.7% (inactive).

With `Cc1c(C=O)c2ccccn2c1C(=O)c1ccccc1Cl` as the molecule, how does the “activity change, negative = cytotoxicity” value read?
Its value is 5.73% (inactive).

With `Clc1ccc2nc(-c3ccc4c(c3)OCO4)cn2c1` as the molecule, how does the “activity change, negative = cytotoxicity” value read?
Its value is -2.92% (inactive).

For `COC(=O)c1ccc2nc(-c3ccc4c(c3)OCO4)cn2c1`, which “activity change, negative = cytotoxicity” value is on record?
Its value is 7.59% (inactive).

Which “activity change, negative = cytotoxicity” value does the source give for `Cc1c(/C(O)=C2/C(=O)C(=O)N(CCN3CCOCC3)C2c2ccccn2)cnn1-c1ccccc1` (stereo not given) here?
The value was -7.18% (inactive).

For `CCc1cc(=O)oc2c(CNCc3c(F)cccc3Cl)c(O)ccc12`, which “activity change, negative = cytotoxicity” value is on record?
Its value is 2.48% (inactive).

Which “activity change, negative = cytotoxicity” value does the source give for `CS(=O)(=O)c1ccc(Sc2nc3ccccc3s2)c([N+](=O)[O-])c1` here?
Its value is -4.39% (inactive).

Which “activity change, negative = cytotoxicity” value does the source give for `COc1ccccc1C(=O)NC(=O)CSc1nnc(N)s1` here?
Its value is -1.07% (inactive).

With `COc1ccc(-c2nc(CS(=O)CC(=O)NCc3ccc(Cl)cc3)c(C)o2)cc1` (stereo not given) as the molecule, how does the “activity change, negative = cytotoxicity” value read?
Its value is 6.15% (inactive).

With `COc1ccc(S(=O)(=O)NCCc2csc(-c3cccnc3)n2)cc1` as the molecule, how does the “activity change, negative = cytotoxicity” value read?
The value was 1.59% (inactive).

Which “activity change, negative = cytotoxicity” value does the source give for `Cc1cccc(Cn2cc(SCC(=O)Nc3nccs3)c3ccccc32)c1` here?
Its value is 8.72% (inactive).

For `O=C1/C(=C/c2cccnc2)SC(=S)N1Cc1ccco1`, which “activity change, negative = cytotoxicity” value is on record?
Its value is 5.5% (inactive).

Which “activity change, negative = cytotoxicity” value does the source give for `CCOc1ccc(-c2nc(CSCC(=O)NCc3ccco3)c(C)o2)cc1` here?
The value was 4.12% (inactive).

With `CCOC(=O)c1ccc(NC(=S)N2CCSC2c2ccc(OC)cc2)cc1` (stereo not given) as the molecule, how does the “activity change, negative = cytotoxicity” value read?
Its value is 8.51% (inactive).

With `Cc1ccc(C(=O)NCCc2cccs2)cc1` as the molecule, how does the “activity change, negative = cytotoxicity” value read?
The value was -6.71% (inactive).

Which “activity change, negative = cytotoxicity” value does the source give for `Cc1ccc(/C=C/C(=O)C2C(=O)c3ccccc3C2=O)cc1` here?
Its value is 3.89% (inactive).

With `Cc1cc(C)n(C2CCCCC2OC(=O)c2ccccc2F)n1` (stereo not given) as the molecule, how does the “activity change, negative = cytotoxicity” value read?
The value was 7.27% (inactive).

With `CNC(=S)Nc1ccc2nc(C)c(C)nc2c1` as the molecule, how does the “activity change, negative = cytotoxicity” value read?
Its value is 1.31% (inactive).

Which “activity change, negative = cytotoxicity” value does the source give for `Cc1cc(=O)[nH]c(N=N/C(=N/Nc2ccccc2C)c2ccccc2)n1` here?
Its value is 0.611% (inactive).

Which “activity change, negative = cytotoxicity” value does the source give for `O=C(Nc1ccc(Br)cc1)C1CC(O)CN1C(=O)OCc1ccccc1` (stereo not given) here?
The value was 6.89% (inactive).

For `O=C(O)CCc1nc(-c2ccc(Cl)cc2)no1`, which “activity change, negative = cytotoxicity” value is on record?
The value was 12.4% (inactive).

For `Cn1c(-c2ccccc2)cnc1SCC(=O)N1CCCCC1`, which “activity change, negative = cytotoxicity” value is on record?
Its value is 3.75% (inactive).

For `O=C(N/N=C/c1cccnc1)c1cc(-c2cccs2)nc2ccccc12`, which “activity change, negative = cytotoxicity” value is on record?
The value was -0.968% (inactive).

For `NC(=O)c1sc2nc3c(c(-c4cccs4)c2c1N)CCCCC3`, which “activity change, negative = cytotoxicity” value is on record?
The value was -1.65% (inactive).

For `O=C(CN1C(=O)c2ccccc2C1=O)NNC1=NS(=O)(=O)c2ccccc21`, which “activity change, negative = cytotoxicity” value is on record?
The value was 6.87% (inactive).

Which “activity change, negative = cytotoxicity” value does the source give for `COc1ccc(-n2nc(C(=O)c3cccs3)cc(-c3nc4ccccc4[nH]3)c2=N)cc1` here?
Its value is -3.71% (inactive).

With `O=C(Nc1nnc(N2CCCCCC2)s1)c1cc(-c2ccc(Br)cc2)on1` as the molecule, how does the “activity change, negative = cytotoxicity” value read?
The value was 4.97% (inactive).

For `Cc1ccccc1N(C(=O)c1snc(C(N)=O)c1N)C(C(=O)NC1CCCCC1)c1ccc(O)cc1` (stereo not given), which “activity change, negative = cytotoxicity” value is on record?
The value was 1.86% (inactive).

For `Cc1cc(NC(=O)c2ccc3c(c2)OCCO3)no1`, which “activity change, negative = cytotoxicity” value is on record?
The value was 7.18% (inactive).

With `CSc1nc2cc3c(cc2n1C(=O)c1ccc(C)cc1)OCCO3` as the molecule, how does the “activity change, negative = cytotoxicity” value read?
The value was 1.34% (inactive).

For `C/C(=N\Nc1ccc(C(F)(F)F)cc1[N+](=O)[O-])C(C)C`, which “activity change, negative = cytotoxicity” value is on record?
The value was 0.008% (inactive).

For `Nc1ccccc1SC1CC(=O)N(c2ccccc2Cl)C1=O` (stereo not given), which “activity change, negative = cytotoxicity” value is on record?
The value was -4.97% (inactive).
